Growth data for 15 compounds are collected here from PubChem BioAssay (NCI).

About 83,000 compounds went through this panel and 20% of them were active in at least one assay; those are over-represented in the sample as a whole.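 Each cell line was grown in a 96-well plate and treated with one concentration of compound for 48 hours. Values below 10 were considered active.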 Unmarked numbers belong to inactive results. The source made the active and inactive calls.

Holding throughout (assay): NCI-60 one-dose screen, 48 h (100 = growth as untreated, 0 = no growth, -100 = all killed)
Common to all, as to settings: 10 µM unless noted

In assay [1] the test system is SR leukemia.
In assay [2] the test system is RPMI-8226 leukemia.
Assay [3] concerns OVCAR-8 ovarian.
The test system of assay [4] is OVCAR-5 ovarian.
Assay [5] concerns OVCAR-4 ovarian.
The subject of assay [6] is IGROV1 ovarian.
Assay [7] has as its system OVCAR-3 ovarian.
For assay [8], the system named is HS 578T breast.
The test system of assay [9] is NCI/ADR-RES ovarian.
For assay [10], the system named is T-47D breast.
Assay [11] has as its system BT-549 breast.
The test system of assay [12] is MDA-MB-435 melanoma.
For assay [13], the system named is SW-620 colon.
In assay [14] the test system is MCF7 breast.
For assay [15], the system named is HCT-116 colon.
In assay [16] the test system is HCC-2998 colon.
In assay [17] the test system is KM12 colon.
In assay [18] the test system is SK-OV-3 ovarian.

`O=C1/C(=C/c2ccc(Cl)cc2Cl)CN(S(=O)(=O)c2ccccc2)C/C1=C\c1ccc(Cl)cc1Cl`: the growth in assay [1] was -11.6% (active); in assay [2], -21.9% (active); in [3], 13.6%; in assay [4], -3.2% (active); in assay [5], 22.6%; in assay [6], -24.3% (active). The growth was -36.4% (active) in assay [7]; 37.9% in assay [8]; 20.5% in assay [9]; 23.7% in assay [10]; -72.8% (active) in assay [11]; 3.98% (active) in [12]. The growth in assay [13] was -15.2% (active); in assay [14] it was 13.9%; in assay [15] it was -84% (active); in assay [16], -15.3% (active); in assay [17] it was -57.2% (active).
Take `Cc1ccc2c(NCCCN(C)C)c3c(C)nn(C)c3nc2c1`: the growth in assay [1] was 5.55% (active); in assay [2] it was 27.8%; in assay [3], -5.26% (active); in [4] it was 39.3%; in assay [18], 39.2%; in [6], 29.2%. The growth is 49.3% in assay [7]; 74.1% in [8]; 45.3% in [9]; 44.8% in assay [10]; 54.3% in [11]; 37.1% in assay [12]. Further, the growth is 23.5% in assay [13]; 5.14% (active) in assay [14]; 20.2% in [15]; 59.3% in [16]; 32.8% in [17].
For `Cc1ccc(S(=O)(=O)N(CCc2ccc(Cl)cc2)S(=O)(=O)c2ccc(C)cc2)cc1`, the growth is 82.5% in assay [1]; 76.9% in assay [2]; 106% in assay [4]; 86.5% in assay [5]; 85.2% in assay [18]; 89.1% in [6]. In addition, the growth in assay [7] was 95%; in assay [8] it was 103%; in [9], 87.9%; in assay [10] it was 82%; in assay [11], 98.8%; in [12], 95.4%. Also, the growth was 101% in assay [13]; 87.9% in assay [14]; 93.3% in [15]; 88.1% in assay [16]; 91.7% in assay [17].
`CC1(C)OCC2OC3(C(=O)O)OC(C)(C)OC3C2O1` (stereo not given): the growth is 101% in [1]; 117% in assay [2]; 106% in [4]; 118% in assay [5]; 101% in assay [18]; 106% in assay [6]. Besides, the growth in assay [7] was 99.2%; in [8] it was 102%; in assay [9], 107%; in assay [10], 95.4%; in [11], 105%; in assay [12], 104%. Moreover, the growth is 109% in [13], 112% in [14], 106% in assay [15] and 100% in assay [17].
Turning to `O=C1CC(c2nc3ccccc3s2)CN1C1CCCCC1` (stereo not given), the growth in assay [1] was 97.1%; in [3], 95.4%; in assay [4] it was 99.8%; in assay [5], 94.1%; in assay [18], 91.6%; in assay [6], 95%. For the same compound, the growth in assay [7] was 101%; in assay [8], 98.9%; in assay [9], 89.4%; in assay [10], 88.2%; in [11], 97.1%; in assay [12], 107%. In addition, the growth is 107% in [13]; 89.1% in [14]; 108% in assay [15]; 95.2% in assay [16]; 98% in assay [17].
For `COC(/C=C/c1ccc([N+](=O)[O-])cc1)OC`, the growth was 31.6% in [1]; 70% in assay [2]; 84.4% in assay [3]; 99.8% in assay [4]; 110% in [18]; 89% in assay [6]. The growth in [7] is 120%; in assay [8] it was 122%; in assay [9], 96%; in assay [10], 52%; in [11], 118%; in [12] it was 96.8%. The growth in [13] was 85.2%; in [14], 77.2%; in assay [15], 27.3%; in assay [17], 110%.
With `COc1cc(NC(N)=NCC(C)(C)COc2ccc(C(F)(F)F)cc2)cnc1C#N`, the growth in [1] is 49.8%; in assay [2] it was 46%; in assay [3], 81.8%; in assay [4], 65%; in assay [18], 66.4%; in [6], 43.9%. The growth in assay [7] was 67.5%; in assay [8] it was 31.6%; in [9], 70.2%; in assay [10] it was 30.3%; in assay [11] it was 75.4%; in [12], 61.1%. Moreover, the growth is 69.9% in assay [13]; 32.5% in assay [14]; 37.7% in assay [15]; 18.9% in assay [16]; 57.6% in [17].
Take `CCCCCCCCCCCCN1CCCC(C)C1` (stereo not given): the growth was -13.9% (active) in assay [1]; 64.1% in assay [2]; 88.2% in assay [4]; 68% in assay [5]; 88.3% in assay [18]; 82.4% in [6]. In addition, the growth was 93.3% in assay [7]; 99.8% in assay [8]; 88.2% in assay [9]; 74.6% in [10]; 78.1% in [11]; 95.9% in assay [12]. Moreover, the growth in assay [13] was 87.7%; in assay [14], 68.6%; in assay [15] it was 60.7%; in assay [16] it was 86.9%; in [17] it was 60.7%.
For the compound `O=C(CN1CCN(c2cc3c(cc2F)c(=O)c(C(=O)O)cn3C2CC2)CC1)Nc1nc(-c2ccccc2)cs1`, the growth in assay [1] was 90.5%; in assay [2] it was 66.3%; in assay [3], 52.1%; in [4], 97.7%; in assay [18] it was 93.9%; in assay [6], 84.7%. Further, the growth is 90.3% in [7]; 60.5% in assay [8]; 92.7% in [9]; 72.8% in [10]; 73.7% in assay [11]; 86.6% in assay [12]. The growth in assay [13] is 91.7%; in [15], 81.2%; in assay [16] it was 92.6%; in assay [17], 89.6%.
For `COc1ncc(-c2ccc3ncnc(Nc4cccc(Cl)c4)c3c2)cc1NS(C)(=O)=O`, the growth in assay [1] is 50.6%; in assay [2] it was 22.8%; in [3] it was 45.5%; in assay [5], 70.7%; in [18] it was -11.2% (active); in assay [6] it was -45.5% (active). For the same compound, the growth in [7] was 26.9%; in assay [8], 16.2%; in assay [9] it was 51%; in assay [10], -6.68% (active); in assay [11], 25.3%; in assay [12] it was 41.9%. The growth in assay [13] is 50.2%; in [14], 7.7% (active); in assay [15] it was 47%; in [16], 56.8%; in [17] it was 55.3%.
Regarding `CC/C(Cc1ccccc1)=C(\c1ccc(OCCN2CCCC2)cc1)c1ccc(OC(C)=O)cc1`, the growth is 14.3% in [1]; 60.2% in assay [2]; 97.8% in assay [3]; 92.6% in assay [4]; 78% in assay [6]; 89.6% in assay [7]. For the same compound, the growth in [8] is 85.5%; in assay [9], 75.5%; in assay [10], 51.4%; in assay [11], 93.8%; in assay [12], 69.7%; in assay [13] it was 89.9%. The growth in assay [14] is 24.6%; in [15] it was 78.7%; in [17], 70.7%.
Take `Clc1cccc(Nc2nc(Nc3cnc4ccccc4c3)c3[nH]cnc3n2)c1`: the growth is 80.8% in [1]; 75.6% in assay [3]; 89.3% in assay [4]; 93.9% in assay [5]; 71.2% in assay [18]; 62.3% in [6]. The growth was 73.6% in assay [7]; 65.6% in [8]; 87.2% in assay [9]; 53.7% in assay [10]; 73.7% in assay [11]; 84.4% in [12]. For the same compound, the growth in assay [13] is 98.1%; in assay [14], 64.9%; in assay [15] it was 76.4%; in assay [16], 100%; in [17], 92.8%.
For the compound `Nc1cccc(NC(=O)C(=O)Nc2cccc(N)c2)c1`, the growth in [1] is 115%; in [2] it was 88.1%; in assay [3], 94.8%; in [4], 94.5%; in assay [18] it was 117%; in [6] it was 75.7%. In addition, the growth in [7] was 101%; in assay [8], 89.8%; in assay [9], 93.1%; in [10], 105%; in assay [11] it was 127%; in [12] it was 102%. For the same compound, the growth in assay [13] is 95.5%; in [14] it was 100%; in assay [15], 80.2%; in [16], 105%; in [17], 98.7%.
`O=C(Nc1ccc(CN2CCOCC2)cc1)c1[nH]ncc1Nc1ncnc2sccc12`: the growth in assay [1] was -4.39% (active); in assay [3], 11.6%; in [4], 16.1%; in assay [5], 13.6%; in assay [18], 33%; in [6] it was 16.7%. Besides, the growth in assay [7] was -15.7% (active); in [8], -2.92% (active); in assay [9] it was 4.5% (active); in assay [10] it was 17.5%; in [11], -8.71% (active); in [12] it was 18.1%. Further, the growth in assay [13] was 5.35% (active); in assay [14], 8.76% (active); in assay [15] it was 6.07% (active); in assay [16], -9.48% (active); in assay [17], 0.0776% (active).
Take `COc1ccc2nc(NC(=O)c3cccnc3Nc3cc(OC)c(OC)c(OC)c3)sc2c1`: the growth in assay [1] is -12.6% (active); in [2], -1.38% (active); in assay [3], -10.3% (active); in assay [5], -65.5% (active); in [18], -40.4% (active); in assay [6], 68.6%. Further, the growth in assay [7] was -62.5% (active); in assay [8] it was 44.5%; in [9], 4.41% (active); in assay [10], -7.17% (active); in assay [11], -90.5% (active); in [12], 7.52% (active). Besides, the growth in assay [13] was 27.8%; in assay [14], 8.16% (active); in assay [15] it was -2.4% (active); in [16] it was 77.8%; in assay [17] it was 11.9%.
